Bioassay records: PubChem BioAssay, National Center for Advancing Translational Sciences (NCATS)
D1 antagonist: antagonists of human D1 dopamine receptor; P21728; activity change, negative = inhibition, % at 10 µM; HEK293 TREx D1 cells, calcium flux, dopamine EC80; active compounds read low; 3.2% of 360,000 active; in the data active means activity change below about -30%; further: on the % scale 0 is the no-effect control and ±100 the full control effect
Target sequence (P21728 whole entry, looked up): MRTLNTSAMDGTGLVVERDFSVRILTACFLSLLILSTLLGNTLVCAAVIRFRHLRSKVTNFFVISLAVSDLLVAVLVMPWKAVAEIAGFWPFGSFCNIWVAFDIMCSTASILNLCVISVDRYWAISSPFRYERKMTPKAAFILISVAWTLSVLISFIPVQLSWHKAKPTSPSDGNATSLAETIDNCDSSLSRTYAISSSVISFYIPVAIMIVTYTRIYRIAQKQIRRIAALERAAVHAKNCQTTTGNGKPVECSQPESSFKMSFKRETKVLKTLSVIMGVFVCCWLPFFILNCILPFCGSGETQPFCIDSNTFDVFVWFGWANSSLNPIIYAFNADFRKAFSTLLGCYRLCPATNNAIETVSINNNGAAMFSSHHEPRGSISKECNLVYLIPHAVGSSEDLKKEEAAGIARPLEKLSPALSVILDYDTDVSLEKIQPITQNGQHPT
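Calcium flux readout: force-coupled, inducible Hek293 Trex D1 line, cells induced overnight at 30 C with tetracycline, dye-loaded 30–90 min at RT. Antagonism scored against EC80 dopamine challenge given 180 s after compound.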
D1 potentiator: enhances dopamine response at the human D1 receptor; P21728; HEK293 TREx D1 cells, calcium flux, dopamine EC20 potentiation; potentiation, % at 10 µM; 0.036% of 360,000 active; AID 504651; in the data active means potentiation above about 30%; further: 0% is about no effect
Eya2 phos inh: blocks the phosphatase activity of human Eya2 | O00167 | recombinant Eya2, OMFP fluorescence dephosphorylation (OMFP is methylfluorescein phosphate) | 0.006% of 330,000 active | Potency, µM (highest dose often 76.9 µM), inactives show at the top dose activity, negative = inhibition, hits mostly inhibitors; further: potency means the concentration at half of the fitted maximal effect; on the % scale 0 is the no-effect control and ±100 the full control effect
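Eya2 (0.2 uM) preincubated 10 min at ambient with compound, then OMFP substrate added at 50 uM; 10 min reaction in 50 mM HEPES pH 7.5, 50 mM NaCl, 5 uM MgCl2, 0.05% BSA, 1 mM DTT. Fluorescence read at Ex 485/Em 525 nm.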
D1 agonist: activates the human D1 dopamine receptor; AID 504660; HEK293 T-REx D1 cells, calcium flux, agonist mode; 1% of 360,000 active; P21728; activation, % at 2 µM; in the data active means activation above about 30%; further: 0% is about no effect
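Tetracycline-induced HEK293 TREx D1 cells, force-coupled to calcium signalling, were dye-loaded with a no-wash calcium kit. Compound was pin-added after a 10 s baseline. Fluorescence was read kinetically at 1 cycle/s for 180 s, with calcium rises flagged as agonism.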
GALK inhibitor: galactokinase (human) inhibition; P51570; Purified GALK, Kinase-Glo residual ATP luminescence; Potency, µM (highest dose often 57.5 µM), inactives show top-dose activity change, negative = inhibition, actives largely listed as inhibitors; 0.007% of 270,000 active; further: potency means the concentration at half of the fitted maximal effect; on the % scale 0 is the no-effect control and ±100 the full control effect
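Quantitative HTS: GALK 5 nM, ATP 35 uM, galactose 100 uM, 1 h room temperature, then luciferase-based ATP detection.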
USP2a block: inhibitors of human ubiquitin-specific protease USP2a; O75604; USP2 core, Ub-CHOP2 coupled fluorogenic reporter, 485/531; Potency, µM (series often up to 38.3 µM), for the others: top-dose activity change, negative = inhibition, usual class: inhibitors; 0.01% of 330,000 active; AID 463254;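 further: potency means the concentration at half of the fitted maximal effect; plate controls were DMSO wells for no effect and full inhibition by NEM control for full effect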
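USP2 core (10nM final) preincubated 30min RT with compound in 20mM Tris-HCl pH 8.0, 2mM CaCl2, 2mM beta-mercaptoethanol, 0.05% CHAPS; 25nM Ub-CHOP2 plus 25nM reporter substrate added, fluorescence (Ex485/Em531) read after 60min.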
* hit, by the source's call. This is a sample that favours compounds with a hit; in the whole collection about 3.9% have one here. Unless noted, the call rests on the fitted dose curve; in most records, active means well fitted inhibition curve with a large enough effect; inconclusive means small, poorly fitted or top-dose-only effect, or effect the other way; inactive means flat fitted curve, though single readings scatter.

How did C=CCc1cccc2cc(C(=O)Nc3cccc(Cl)c3)c(=O)oc12 do in these assays?
D1 antagonist: 9.2; D1 potentiator: -2.0; D1 agonist: -0.6

How did Cc1cc(C)cc(-n2ccnc2SCC(=O)Nc2ccc3c(c2)OCCO3)c1 do in these assays?
D1 antagonist: -25.2; D1 potentiator: -4.0; Eya2 phos inh: 0.1%; D1 agonist: 0.0; GALK inhibitor: -0.2%; USP2a block: 0.3%

How did COc1cc(C(=O)NNC(=O)C2CCC2)cc(OC)c1OC do in these assays?
D1 antagonist: -47.8*; D1 potentiator: -4.9; Eya2 phos inh: 0.8%; D1 agonist: 2.5; USP2a block: -0.3%

Results for COC(=O)c1cc2oc(C)cc2n1Cc1cc(C)ccc1C ?
D1 antagonist: 3.8; D1 potentiator: 0.8; D1 agonist: 0.4

How did CCOC(=O)c1[nH]c2ccccc2c1NC(=O)c1ccccc1OCC do in these assays?
D1 antagonist: -2.1; D1 potentiator: 2.0; D1 agonist: 0.8

How did CCCCCCn1c(SCC(C)C)nc2c1c(=O)[nH]c(=O)n2C do in these assays?
D1 antagonist: 2.1; D1 potentiator: -2.6; Eya2 phos inh: 4.3%; D1 agonist: -0.8; GALK inhibitor: 0.5%; USP2a block: -1.2%

How did COc1ccc(CC(=O)NCc2nnc(SCC(=O)c3ccc(OC)cc3)n2C)cc1 do in these assays?
D1 antagonist: 0.5; D1 potentiator: 2.7; Eya2 phos inh: 0.6%; D1 agonist: -0.3; GALK inhibitor: 0.2%; USP2a block: 0.8%

Results for Cc1cccc(C2(c3cccc(C)c3)CC2C(=O)Nc2ccc([N+](=O)[O-])cc2O)c1 (stereo not drawn) ?
D1 antagonist: -33.3*; D1 potentiator: -5.2; Eya2 phos inh: -14.0%; D1 agonist: 12.1; GALK inhibitor: -0.1%; USP2a block: -10.3%

Results for CC(C)C(=O)Nc1cccc(NC(=O)c2cc3ccccc3o2)c1 ?
D1 antagonist: -30.0*; D1 potentiator: -9.1; Eya2 phos inh: 5.5%; D1 agonist: 0.3; GALK inhibitor: 2.9%; USP2a block: 0.8%

How did O=C(Nc1ccccc1N1CCN(C(=O)c2ccccc2)CC1)c1ccccc1Cl do in these assays?
D1 antagonist: -44.9*; D1 potentiator: -5.7; Eya2 phos inh: -0.5%; D1 agonist: 1.7; GALK inhibitor: 4.2%; USP2a block: -4.5%

Results for CCc1nn(CC(=O)NCCCN2CCOCC2)c(=O)c2cc3sccc3n12 ?
D1 antagonist: -4.0; D1 potentiator: -4.4; Eya2 phos inh: -2.0%; D1 agonist: 0.9; GALK inhibitor: 4.5%; USP2a block: 4.3%

What do the screens show for `NC(=O)c1cc(Cl)cn(-c2ccccc2)c1=O`?
D1 antagonist: -47.8*; Eya2 phos inh: -5.3%; D1 agonist: 1.6; GALK inhibitor: 0.8%; USP2a block: 2.0%

Results for COc1ccc(OC)c2c1CCC2=O ?
D1 antagonist: -65.5*; D1 potentiator: -8.4; Eya2 phos inh: -7.7%; D1 agonist: -0.3; GALK inhibitor: -0.5%; USP2a block: -0.1%

Results for CCN(CC)C(=O)c1cccc(NC(=O)c2ccc3c(=O)n4c(nc3c2)CCC4)c1 ?
D1 antagonist: -40.5*; D1 potentiator: -6.8; Eya2 phos inh: 12.8%; D1 agonist: 1.5; USP2a block: 0.4%

Results for O=C(c1cc2cc(F)ccc2[nH]1)N1CCCC(Nc2ccc(F)cc2)C1 (stereo not drawn) ?
D1 antagonist: -35.3*; D1 potentiator: -8.4; Eya2 phos inh: 3.6%; D1 agonist: 6.1; GALK inhibitor: 2.5%; USP2a block: 3.2%

How did O=C(Nc1ccccc1N1CCCC1)c1cc(Cl)ccc1Cl do in these assays?
D1 antagonist: -5.1; D1 potentiator: -4.8; Eya2 phos inh: -1.4%; D1 agonist: -0.4; GALK inhibitor: 4.5%; USP2a block: 2.3%

How did CN(C)S(=O)(=O)Oc1ccsc1C(=O)Nc1ccc(Cl)c(Cl)c1 do in these assays?
D1 antagonist: -55.4*; D1 potentiator: -7.4; Eya2 phos inh: -18.0%; D1 agonist: 35.6*; GALK inhibitor: 3.1%; USP2a block: -4.9%

Results for COc1ccc(N2CCN(C(=O)CCC(=O)N3CCOc4ccc(C)cc43)CC2)cc1 ?
D1 antagonist: -34.0*; D1 potentiator: -3.5; Eya2 phos inh: 2.4%; D1 agonist: 5.6; USP2a block: -3.5%

What do the screens show for `CC1(CCc2ccc3c(c2)OCO3)NCCc2c1[nH]c1ccccc21` (stereo not drawn)?
D1 antagonist: -37.8*; D1 potentiator: -4.5; Eya2 phos inh: -11.1%; D1 agonist: 127.8*; GALK inhibitor: 0.2%; USP2a block: 2.1%

How did COc1ccccc1CNC(=O)CCS(=O)(=O)Cc1ccc(C)cc1 do in these assays?
D1 antagonist: 0.1; D1 potentiator: -8.0; Eya2 phos inh: -17.4%; D1 agonist: 1.2; GALK inhibitor: -7.3%; USP2a block: 3.0%

What do the screens show for `Cc1ccc(N2C(=O)c3cccc4c(N)ccc(c34)C2=O)c2cccnc12`?
D1 antagonist: -67.8*; D1 potentiator: 7.8; Eya2 phos inh: inconclusive; D1 agonist: 334.4*; GALK inhibitor: -2.1%; USP2a block: inconclusive

Results for CN(Cc1ccccc1)Cc1c[nH]c2ccccc12 ?
D1 antagonist: -61.5*; D1 potentiator: -13.7; Eya2 phos inh: -6.2%; D1 agonist: 7.5; GALK inhibitor: 0.0%; USP2a block: 1.0%

What do the screens show for `Cc1ccc(-c2cc(-c3n[nH]c(=S)n3C)c3ccccc3n2)cc1`?
D1 antagonist: -37.1*; D1 potentiator: -4.7; Eya2 phos inh: 0.2%; D1 agonist: 0.7; GALK inhibitor: -2.0%; USP2a block: -9.1%

How did O=C(O)CCC(NC(=O)c1ccc(Cl)cc1)C(=O)O (stereo not drawn) do in these assays?
D1 antagonist: -31.9*; D1 potentiator: -3.8; Eya2 phos inh: 11.8%; D1 agonist: 1.1; GALK inhibitor: 10.3%; USP2a block: -1.7%

What do the screens show for `COCCOC1CCN(Cc2cn(Cc3ccccc3)nc2-c2cc3ccccc3o2)CC1`?
D1 antagonist: 7.7; D1 potentiator: 0.2; Eya2 phos inh: 7.9%; D1 agonist: 7.1; GALK inhibitor: -2.4%; USP2a block: 1.3%
